Only some compounds are listed: those with a hit (about 7.3% of all), similar ones and a draw of the others.
AmpC inh no detg – AmpC beta-lactamase inhibition without detergent. P00811. AmpC nitrocefin hydrolysis, absorbance 480 nm, 0.0001% Triton. Potency, µM (titrated, usually from 57.1 µM), without a hit: at the top dose activity change, negative = inhibition, usual class: inhibitors. 330,000 compounds, 0.52% hits. AID 485341;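 also: potency is read from the fitted curve at half-maximal effect; plate controls were no compound for no effect and no enzyme for full effect; nearly all actives have a fitted effect of over 20% in size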
Target sequence (P00811 whole entry, looked up): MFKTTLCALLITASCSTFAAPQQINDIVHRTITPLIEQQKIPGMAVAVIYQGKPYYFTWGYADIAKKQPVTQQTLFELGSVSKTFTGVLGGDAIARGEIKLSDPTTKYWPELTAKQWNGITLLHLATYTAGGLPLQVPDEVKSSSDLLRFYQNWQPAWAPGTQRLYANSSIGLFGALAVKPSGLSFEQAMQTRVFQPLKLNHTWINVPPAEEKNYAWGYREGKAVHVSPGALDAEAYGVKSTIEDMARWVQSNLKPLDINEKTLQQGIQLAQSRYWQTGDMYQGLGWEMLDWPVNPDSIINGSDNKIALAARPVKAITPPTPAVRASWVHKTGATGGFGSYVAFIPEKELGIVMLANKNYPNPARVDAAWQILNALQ
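AmpC (5.3 nM in the dispensed reagent) in 20 mM phosphate pH 7.0 with 0.01% (detergent screen) or 0.0001% Triton X-100 was preincubated with compounds for 15 min at room temperature. Nitrocefin was then added from an 800 uM solution, and hydrolysis was followed at 480 nm.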
HCMV inh – blocks human cytomegalovirus replication | 410,000 compounds, 4.5% hits | activity change, negative = inhibition, % at 57.5 µM | HFF cells, HCMV-luciferase reporter, 72 h; stronger effect = lower value; in the data active = activity change below about -60%; inconclusive = no clear call, values can overlap the other calls; inactive = above about -39%
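Two compound doses tested in HFFs infected with HCMV-luciferase, MOI 1 PFU/cell, 72 h at 37C. Lysate luminescence read with OneGlo; data normalized against buffer-only and 10uM Salinomycin inhibitor controls.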
AmpC inh detg – blocks E. coli AmpC beta-lactamase in detergent assay. P00811. AmpC hydrolysis of nitrocefin, absorbance 480 nm, 0.01% Triton. Potency, µM (highest dose often 114 µM), without a hit: top-dose activity change, negative = inhibition, hits mostly inhibitors. 370,000 compounds, 0.041% hits;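 also: potency is read from the fitted curve at half-maximal effect; 0% = no-compound wells and -100% = no-enzyme wells; nearly all actives have a fitted effect of over 25% in size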
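AmpC (5.3 nM in the dispensed reagent) in 20 mM phosphate pH 7.0 with 0.01% (detergent screen) or 0.0001% Triton X-100 was preincubated with compounds for 15 min at room temperature. Nitrocefin was then added from an 800 uM solution, and hydrolysis was followed at 480 nm.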
HCV inhibitor – blocks hepatitis C virus; Potency, µM (top dose mostly 41.8 µM), without a hit: at the highest dose activity change, negative = inhibition, most hits filed as inhibitors; Huh7.5.1 HCVcc-Cre infection, luciferase reporter, 44 h; 340,000 compounds, 3.4% hits; AID 651820; also: potency is read from the fitted curve at half-maximal effect
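Antiviral activity was scored by luciferase reporter output from cells infected with HCVcc-Cre (~0.5 moi) in presence of compound, 44 h infection period, cells seeded 1,000/well 4 h prior.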
FMDV inh – foot and mouth disease virus antiviral activity; 410,000 compounds, 1.2% hits; Potency, µM (top dose mostly 57.9 µM), for the others: at the top dose activity change, negative = inhibition, actives largely listed as inhibitors; FMDV antiviral cell-based qHTS; calls by dose curve; tested in HEK293T cells; also: read-out not given here; potency is read from the fitted curve at half-maximal effect; nearly all actives have a fitted effect of over 45% in size
An asterisk follows results filed as active; u = inconclusive; x = no result given; + = active, no number; [ ] = remark or other dose. Unless noted, calls follow the shape of the dose curve; as a rule, active = well fitted curve in the direction sought with a large enough effect; inconclusive = small, poorly fitted or top-dose-only effect, or another doubt; inactive = no such curve, though single readings can be large; an effect the other way counts as inactive or inconclusive. Unless noted, % is scaled to controls: 0 for no effect and ±100 for the full control effect.

SMILES	AmpC inh no detg	HCMV inh	AmpC inh detg	HCV inhibitor	FMDV inh
CC1(C(=O)Nc2ccc3[nH]ncc3c2)CCN1C(=O)CC(c1ccccc1)c1ccccc1 (stereo unspecified)	x	0	x	x	u
CN(C(=O)CCl)C1CCCc2ccccc21 (stereo unspecified)	-19%	5	-7%	u	16µM*
CCOc1ccc(NS(=O)(=O)c2ccc(NC(=S)NC(=O)C(C)C)cc2)cc1	-40%	6	u	-10%	20%
Cc1cc(C)c(S(=O)(=O)N2CCN(C(=O)c3cc4ccccc4oc3=O)CC2)c(C)c1	5%	-102*	0%	u	-26%
O=C(CN1C(=O)c2ccccc2S1(=O)=O)c1ccccc1F	-20%	u	-5%	4%	u
COc1cccc(OC)c1C(=O)Nc1ccc2c(c1)N(S(=O)(=O)c1cccs1)CCC2	-54%	-36	-9%	-21%	13%
CCCCn1c(N)c(N(CCOC)C(=O)c2cccc(N3C(=O)c4ccccc4C3=O)c2)c(=O)[nH]c1=O	-10%	-1	-13%	5%	-1%
COc1ccc(-c2ccc(C#N)c(OC(=O)c3c(Cl)cccc3Cl)n2)cc1	x	-25	-5%	5µM*	-22%
CCCc1ccc2oc(C(=O)N3CCN(CC(=O)NC(C)C)CC3)c(C)c2c1	196%	9	10%	-18%	-2%
O=C(O)C1=CCCc2ccc(F)cc21	x	-28	x	16%	-5%
COC(=O)c1c(NC(=O)c2cccnc2)sc(C(=O)N(C)C)c1C	-6%	-1	-11%	8%	-3%
Cc1nc2ccccn2c1C(=O)/C=C/c1ccc(F)cc1	-11%	79	1%	-5%	-21%
Cc1ccc(NC2=C(Cl)C(=O)c3ccccc3C2=O)cc1	-17%	39	-4%	7.1µM*	-37%
Fc1ccccc1N1CCN(c2ncnc3[nH]ncc23)CC1	-20%	u	u	16µM*	u
C=C(C)c1cccc(C(C)(C)NC(=O)Nc2nnc(C(C)C)s2)c1	-24%	-101*	-5%	u	u
COc1cccc(C2C(C(=O)/C=C/c3ccco3)=C(O)C(=O)N2CCN2CCOCC2)c1 (stereo unspecified)	12%	0	8%	-3%	-4%
Cc1ccc(-c2nc(CS(=O)(=O)CC(=O)N3CCN(C)CC3)c(C)o2)cc1	29%	u	0%	-18%	u
CC(C)Oc1ccc(C(=O)NCC(c2ccc(N(C)C)cc2)N2CCc3ccccc32)cc1 (stereo unspecified)	x	u	6%	x	-2%
Cc1cc(NC(=O)c2ccc(F)cc2)n(C)n1	-18%	6	-3%	14%	16%
COc1cccc(C(=O)NCC2Cc3cccc(-c4cccnc4)c3O2)c1 (stereo unspecified)	x	x	x	x	23%
Cc1ccc(C(=O)CSc2cnc3ccccc3n2)cc1C	-35%	-61*	5%	-29%	u
COc1ccc(NC(=O)c2cc(-c3ccco3)on2)cc1OC	-4%	-3	-7%	11µM*	-2%
Clc1ccc2nc(C3CCCCC3)c(Cc3ccsc3)n2c1	x	2	x	x	-4%
COc1ccc(C2C(Oc3ccccc3)C(=O)N2c2cc(C)ccc2C)cc1OC (stereo unspecified)	0%	-9	-10%	2%	14%
C=CCn1c(NCc2ccccc2O)nc2ccccc21	-36%	31	-12%	-11%	41%
SMILES	AmpC inh no detg	HCMV inh	AmpC inh detg	HCV inhibitor	FMDV inh
CC1CN(Cc2cccn2-c2cccnc2)Cc2cc(Cl)ccc2O1 (stereo unspecified)	x	x	x	x	-13%
COc1cc(=O)n2c(c1C(=O)N(C)Cc1nonc1C)CCN(C(=O)c1cccc(C)c1C)CC2	x	x	x	x	13%
Cc1ccc(N=C2NC(=O)/C(=C/c3cn(C)c4ccccc34)S2)cc1C	-38%	u	u	13µM*	0%
O=C(NC(=S)Nc1ccc(CN2CCOCC2)cc1)c1ccc(-c2cccc(Cl)c2)o1	88%	u	6%	14µM*	35µM*
O=C(CCl)Nc1cc(S(=O)(=O)N2CCCCCC2)ccc1Cl	-5%	-64*	-4%	35µM*	u
COc1ccc2c3c(n(C)c2c1)[C@H](CO)N(Cc1nccs1)CC31CCN(C(=O)CN(C)C)CC1	x	13	x	x	x
O=C(Nc1ccccc1)OCCOc1ccccc1	-20%	42	u	13µM*	17%
CCOc1ccc(S(=O)(=O)NCCC(=O)N2CC=C(c3ccccc3)CC2)cc1	4%	u	-8%	22µM*	u
CCN(CC)c1ccc(C(=O)NNC(=O)CCl)cc1	-42%	-35	-4%	u	4%
CC(=O)c1ccc(NC(=S)Nc2cccc(Cl)c2C)cc1	-20%	-39	-11%	-15%	9%
CC/C(C)=N\Nc1nc(-c2cc3cc(OC)ccc3oc2=O)cs1	u	30	-6%	8.9µM*	-9%
COc1ccc(/C=C2\SC(=S)N(CCC(=O)NC3C=CS(=O)(=O)C3)C2=O)cc1 (stereo unspecified)	-16%	-80*	u	u	-3%
CCn1c(=O)c2cc(C(=O)N(C)c3cc(C)ccc3OC)sc2c2ccccc21	17%	0	5%	13µM*	-47%
COc1ccc(N2CCN(S(=O)(=O)c3c(C)noc3/C=C/N(C)C)CC2)cc1	-3%	-10	1%	-3%	-1%
COc1cc(C(=O)Oc2cccc(Nc3ncnc4ccccc34)c2)cc(OC)c1OC	64%	-70*	-16%	25µM*	x
COCCNC(=O)C1(C)CCCN(C(=O)c2ccc(F)cc2Cl)C1 (stereo unspecified)	x	29	x	x	-13%
Cc1cccc(N2CCN(CC(=O)Nc3ccc(S(=O)(=O)N4CCOCC4)cc3)CC2)c1C	131%	-67*	2%	10µM*	u
CCCCC(=O)N(C)c1c(CC)nc2c(OCCC3CCCCC3)cccn12	x	-98*	x	x	u
